Activity calls are given as the source filed them. Rule for the calls: active = hit-call score of the fitted dose curve at least 0.9, where 1 is the maximum; inactive = score below 0.9.
Columns and labels:
[1] = ATG_CRE_CIS: Attagene CIS-FACTORIAL HepG2 Assay for human cAMP Responsive Element (CRE) binding protein 3 (AID 2282926); settings: HepG2 CRE cis-reporter, Attagene multiplexed mRNA; actives raise or lower the signal
How it was run: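 Transfected HepG2 were treated for 24 hours, then RNA was extracted and reporter cDNA amplified with sequence-specific primers. Labelled fragments were separated by capillary electrophoresis, and the CRE signal was fitted bidirectionally with DMSO as baseline.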

[2] = molecular target: CCAAT/enhancer-binding protein beta (Homo sapiens) (UniProt P17676); assay: ATG_C_EBP_CIS: Attagene CIS-FACTORIAL HepG2 Assay for human CCAAT/Enhancer Binding Protein (C/EBP) beta (AID 2282927); settings: HepG2 Attagene cis-factorial transcription factor reporter; actives raise or lower the signal
CCAAT/enhancer-binding protein beta (Homo sapiens), sequence (P17676 whole entry, looked up, the tested form may be a part): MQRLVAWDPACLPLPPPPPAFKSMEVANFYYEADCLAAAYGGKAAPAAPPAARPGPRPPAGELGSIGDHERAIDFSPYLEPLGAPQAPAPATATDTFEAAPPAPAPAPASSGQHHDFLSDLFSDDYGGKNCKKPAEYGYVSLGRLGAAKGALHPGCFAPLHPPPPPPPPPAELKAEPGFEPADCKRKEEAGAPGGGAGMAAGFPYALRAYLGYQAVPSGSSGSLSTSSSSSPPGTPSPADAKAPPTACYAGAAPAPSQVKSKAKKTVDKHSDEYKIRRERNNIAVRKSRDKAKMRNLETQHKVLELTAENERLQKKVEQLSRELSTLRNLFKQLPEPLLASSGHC
How it was run: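 Endogenous C/EBPb-driven reporter transcripts measured in transfected human HepG2 cells at 24 h via RT-PCR and capillary electrophoresis of labelled fragments. Activity fitted in both directions relative to DMSO baseline.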

[3] = ATG_CMV_CIS: Attagene CIS-FACTORIAL HepG2 Assay for human CMV (Internal Marker) (AID 2282928); settings: HepG2 CMV promoter reporter, transcription factor profiling; actives raise or lower the signal;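 note: endpoint acts as a background internal control marker rather than a target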
How it was run: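 CMV internal-marker background readout in transiently transfected HepG2 cells bearing cis-regulated reporter units. Reporter mRNA is measured 24 h after dosing by RT-PCR and capillary electrophoresis, with bidirectional fitting against DMSO.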

[4] = ATG_DR4_LXR_CIS: Attagene CIS-FACTORIAL HepG2 Assay for human Liver X Receptor (LXR), DR4 submotif (AID 2282929); settings: HepG2 Attagene DR4 cis-reporter, mRNA transcription; actives raise or lower the signal
How it was run: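 Total RNA from 24 h-treated, MRTU-transfected HepG2 cells underwent reverse transcription, PCR, fluorescent primer extension and restriction digestion before capillary electrophoresis. Both increases and decreases in reporter signal were fitted against DMSO.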

[5] = molecular target: Aryl hydrocarbon receptor (Homo sapiens) (UniProt P35869); assay: ATG_Ahr_CIS: Attagene CIS-FACTORIAL HepG2 Assay for human Aryl Hydrocarbon Receptor (Ahr) (AID 2282930); settings: HepG2 AhR cis-factorial reporter transcription; actives raise or lower the signal
Aryl hydrocarbon receptor (Homo sapiens), sequence (P35869 whole entry, looked up): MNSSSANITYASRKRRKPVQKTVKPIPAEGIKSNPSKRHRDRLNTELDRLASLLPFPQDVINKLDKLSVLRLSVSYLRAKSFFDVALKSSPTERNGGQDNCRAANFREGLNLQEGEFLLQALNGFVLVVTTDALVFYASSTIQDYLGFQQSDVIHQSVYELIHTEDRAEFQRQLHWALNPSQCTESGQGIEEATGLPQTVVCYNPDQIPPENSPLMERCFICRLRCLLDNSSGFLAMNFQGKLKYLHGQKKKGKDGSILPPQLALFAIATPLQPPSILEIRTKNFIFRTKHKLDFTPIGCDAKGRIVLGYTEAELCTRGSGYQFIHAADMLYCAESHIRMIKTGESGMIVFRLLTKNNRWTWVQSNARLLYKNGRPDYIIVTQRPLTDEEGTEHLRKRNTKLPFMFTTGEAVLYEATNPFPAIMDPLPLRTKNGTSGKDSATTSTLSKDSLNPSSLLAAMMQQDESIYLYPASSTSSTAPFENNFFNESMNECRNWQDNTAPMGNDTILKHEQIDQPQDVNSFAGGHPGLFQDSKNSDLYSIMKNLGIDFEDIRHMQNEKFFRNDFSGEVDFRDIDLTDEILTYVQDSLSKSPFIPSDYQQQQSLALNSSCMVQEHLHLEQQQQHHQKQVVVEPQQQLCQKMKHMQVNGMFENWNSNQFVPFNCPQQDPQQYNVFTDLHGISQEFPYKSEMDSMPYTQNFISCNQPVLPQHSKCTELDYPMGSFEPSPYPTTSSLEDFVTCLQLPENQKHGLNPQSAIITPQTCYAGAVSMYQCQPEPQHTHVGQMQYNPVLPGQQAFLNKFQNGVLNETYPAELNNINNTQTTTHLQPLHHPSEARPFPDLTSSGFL
How it was run: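 Reporter mRNA levels, quantified by RT-PCR and fluorescent capillary electrophoresis, reflect endogenous AhR transcriptional activity in HepG2 cells carrying transfected cis-promoter reporter constructs. Readout at 24 h post-dose; gain or loss fitted against DMSO baseline.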

[6] = ATG_AP_1_CIS: Attagene CIS-FACTORIAL HepG2 Assay for human Activator Protein 1 (AP-1) (AID 2282931); settings: HepG2 Attagene cis-factorial AP-1 reporter mRNA; actives raise or lower the signal
How it was run: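 HepG2, transient cis-reporter transfection; 24 h; readout RT-PCR/CE fluorescence; DMSO baseline, gain and loss fitted.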

[7] = ATG_AP_2_CIS: Attagene CIS-FACTORIAL HepG2 Assay for human Activator Protein 2 (AP-2) (AID 2282932); settings: HepG2 AP-2 cis-reporter, Attagene transcription factor profiling; actives raise or lower the signal
How it was run: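 Step one: transient transfection of HepG2 with reporter transcription units. Step two: 24 h chemical exposure. Step three: RNA extraction, RT-PCR, labelled fragment analysis by capillary electrophoresis; DMSO serves as baseline.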

[8] = ATG_BRE_CIS: Attagene CIS-FACTORIAL HepG2 Assay for human Bone Morphogenetic Protein (BMP) Response Element (BRE) (AID 2282933); settings: HepG2 BMP response element reporter, Attagene transcription factor profiling; actives raise or lower the signal
How it was run: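 HepG2 cells transiently transfected with multiplexed cis-element reporter units were dosed with chemical for 24 h. Reporter mRNA was measured by RT-PCR with fluorescent labelling, HpaI digestion and capillary electrophoresis; bidirectional fitting relative to DMSO.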

[9] = molecular target: Retinoic acid receptor alpha (Homo sapiens) (UniProt P10276); assay: ATG_DR5_RAR_CIS: Attagene CIS-FACTORIAL HepG2 Assay for human Retinoic Acid Receptor Alpha (RARE), DR5 submotif (AID 2282934); settings: HepG2 Attagene cis-factorial RARE DR5 reporter, mRNA; actives raise or lower the signal;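 for AC50: reporter responds to endogenous RAR alpha beta and gamma in HepG2 not RARA alone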
Retinoic acid receptor alpha (Homo sapiens), sequence (P10276 whole entry, looked up): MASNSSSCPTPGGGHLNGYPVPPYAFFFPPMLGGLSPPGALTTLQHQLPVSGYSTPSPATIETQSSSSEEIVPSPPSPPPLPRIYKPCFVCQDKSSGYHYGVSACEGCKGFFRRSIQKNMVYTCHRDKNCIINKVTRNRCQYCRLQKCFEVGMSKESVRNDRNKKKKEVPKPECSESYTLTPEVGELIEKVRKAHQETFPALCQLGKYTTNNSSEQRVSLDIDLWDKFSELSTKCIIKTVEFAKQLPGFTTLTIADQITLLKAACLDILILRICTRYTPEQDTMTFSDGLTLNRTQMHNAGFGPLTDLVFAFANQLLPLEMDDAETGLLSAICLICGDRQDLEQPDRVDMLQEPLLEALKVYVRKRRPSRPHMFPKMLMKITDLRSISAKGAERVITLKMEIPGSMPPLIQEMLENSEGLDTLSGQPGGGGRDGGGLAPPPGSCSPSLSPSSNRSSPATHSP
How it was run: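 Reporter transcripts from a DR5-regulated unit, measured via RT-PCR plus capillary electrophoresis, reflect endogenous RAR activity in transiently transfected human HepG2 liver cells. Exposure lasted 24 h; gain or loss of signal scored against DMSO.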

[10] = molecular target: Transcription factor E2F1 (Homo sapiens) (UniProt Q01094); assay: ATG_E2F_CIS: Attagene CIS-FACTORIAL HepG2 Assay for human E2F Transcription Factor 1 (AID 2282935); settings: HepG2 Attagene cis-reporter, E2F reporter RNA transcripts; actives raise or lower the signal
Transcription factor E2F1 (Homo sapiens), sequence (Q01094 whole entry, looked up): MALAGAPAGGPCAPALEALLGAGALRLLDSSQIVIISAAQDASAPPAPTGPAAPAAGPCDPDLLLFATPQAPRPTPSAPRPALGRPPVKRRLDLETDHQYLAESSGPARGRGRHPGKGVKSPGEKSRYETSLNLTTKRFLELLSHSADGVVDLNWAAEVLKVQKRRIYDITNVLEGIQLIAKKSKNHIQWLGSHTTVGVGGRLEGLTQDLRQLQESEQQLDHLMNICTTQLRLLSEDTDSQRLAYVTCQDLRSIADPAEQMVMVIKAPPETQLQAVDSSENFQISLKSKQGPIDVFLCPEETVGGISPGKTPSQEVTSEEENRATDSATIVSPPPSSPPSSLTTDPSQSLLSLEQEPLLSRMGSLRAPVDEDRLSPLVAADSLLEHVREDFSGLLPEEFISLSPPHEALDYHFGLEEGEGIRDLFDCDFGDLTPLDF
How it was run: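 Total RNA from 24 h-treated, reporter-transfected HepG2 cells undergoes DNase I treatment, oligo(dT) reverse transcription, PCR and 6-FAM primer extension before capillary electrophoresis.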

[11] = ATG_E_Box_CIS: Attagene CIS-FACTORIAL HepG2 Assay for human Enhancer Box (E-box) (AID 2282936); settings: HepG2 E-box cis-reporter transcription, actives raise or lower the signal
How it was run: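 DMSO served as negative control and baseline for bidirectional fitting. Human hepatoma HepG2 cells, transiently transfected with cis-reporter constructs, were dosed 24 h; reporter mRNA read by RT-PCR and capillary electrophoresis.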

[12] = ATG_M_61_CIS: Attagene CIS-FACTORIAL HepG2 Assay for M61 Transcription Factor (Internal Marker) (AID 2282937); settings: HepG2 Attagene CIS-FACTORIAL M61 internal marker reporter; actives raise or lower the signal
How it was run: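 Transfect HepG2 with MRTUs; dose 24 h; isolate RNA; reverse-transcribe with DNase I treatment; PCR-amplify, FAM-label and cut with HpaI for 2 h at 37 C; resolve by CE. Bidirectional fitting against DMSO.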

[13] = ATG_EGR_CIS: Attagene CIS-FACTORIAL HepG2 Assay for human Early Growth Response 1 (EGR1) (AID 2282938); settings: HepG2 Attagene CIS-FACTORIAL EGR reporter mRNA; actives raise or lower the signal
How it was run: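 After a 24 h treatment of transiently transfected HepG2 cells, total RNA was reverse-transcribed and reporter sequences PCR-amplified, labelled and run on capillary electrophoresis. Reporters sit under cis-regulatory promoters sensing endogenous factors.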

[14] = ATG_M_19_CIS: Attagene CIS-FACTORIAL HepG2 Assay for M19 Transcription Factor (Internal Marker) (AID 2282939); settings: HepG2 Attagene CIS-FACTORIAL M19 internal marker reporter; actives raise or lower the signal
How it was run: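 HepG2 cells transiently transfected with cis-regulated multiple reporter transcription units were dosed for 24 h; reporter mRNA was quantified by RT-PCR, 6-FAM primer-extension labelling, HpaI digestion and capillary electrophoresis, with bidirectional fitting against DMSO baseline.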

[15] = ATG_ERE_CIS: Attagene CIS-FACTORIAL HepG2 Assay for Estrogen Response Element (ERE) (AID 2282940); settings: HepG2 ERE cis-reporter, Attagene RNA transcript; actives raise or lower the signal
How it was run: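 HepG2 cells transiently transfected with cis-promoter-driven multiplexed reporter transcription units report endogenous TF activity. After 24 h compound exposure, reporter mRNA is quantified by RT-PCR with capillary electrophoresis fluorescence; bidirectional fitting versus DMSO baseline.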

[16] = ATG_Ets_CIS: Attagene CIS-FACTORIAL HepG2 Assay for human Erythroblast Transformation Specific (ETS) (AID 2282941); settings: HepG2 ETS cis-reporter transcription, actives raise or lower the signal
How it was run: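 HepG2 cells transfected with multiple cis-regulated reporter units measuring endogenous ETS-driven transcription, 24 h after dosing. Reporter mRNA quantified by RT-PCR with capillary electrophoresis; bidirectional fit relative to DMSO.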

[17] = molecular target: Hepatocyte nuclear factor 3-beta (Homo sapiens) (UniProt Q9Y261); assay: ATG_FoxA2_CIS: Attagene CIS-FACTORIAL HepG2 Assay for human Forkhead box A2 (FOXA2) (AID 2282942); settings: HepG2 cis-reporter transcription factor activity, 24 h; actives raise or lower the signal
Hepatocyte nuclear factor 3-beta (Homo sapiens), sequence (Q9Y261 whole entry, looked up): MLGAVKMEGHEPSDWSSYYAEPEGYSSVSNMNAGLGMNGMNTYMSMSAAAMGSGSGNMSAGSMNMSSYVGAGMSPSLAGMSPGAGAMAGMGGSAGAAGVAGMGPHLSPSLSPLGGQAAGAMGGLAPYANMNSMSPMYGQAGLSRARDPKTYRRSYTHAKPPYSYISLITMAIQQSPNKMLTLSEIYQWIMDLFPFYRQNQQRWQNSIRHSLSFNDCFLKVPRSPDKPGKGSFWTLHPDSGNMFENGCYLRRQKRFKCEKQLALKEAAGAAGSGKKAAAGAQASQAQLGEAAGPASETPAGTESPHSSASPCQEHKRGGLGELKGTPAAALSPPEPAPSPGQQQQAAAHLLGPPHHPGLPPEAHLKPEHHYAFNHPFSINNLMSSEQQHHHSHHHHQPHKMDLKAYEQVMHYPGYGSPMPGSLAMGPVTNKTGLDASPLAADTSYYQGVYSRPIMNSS
How it was run: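 24 h dosing of HepG2 bearing cis-reporter constructs; mRNA readout by RT-PCR/CE fluorescence; bidirectional fit, DMSO baseline.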

[18] = ATG_FoxO_CIS: Attagene CIS-FACTORIAL HepG2 Assay for human Forkhead box O (FoxO) (AID 2282943); settings: HepG2 Attagene cis-reporter, FoxO element, mRNA; actives raise or lower the signal
How it was run: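 Endogenous transcription factor activity read from multiplexed cis-promoter reporter transcripts in transiently transfected HepG2, 24 h after dosing. Reporter RNA measured via RT-PCR plus capillary electrophoresis of FAM-labeled products; gain or loss relative to DMSO.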

[19] = ATG_GATA_CIS: Attagene CIS-FACTORIAL HepG2 Assay for human GATA Binding Protein (AID 2282944); settings: HepG2 GATA cis-element reporter, Attagene multiplex mRNA; actives raise or lower the signal
How it was run: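 HepG2 cells transiently transfected with multiplexed cis-element reporter units reflecting endogenous transcription factor activity; reporter mRNA measured after 24 h dosing by RT-PCR, 6-FAM labeling, HpaI digestion and capillary electrophoresis. Bidirectional fitting versus DMSO baseline.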

[20] = ATG_GLI_CIS: Attagene CIS-FACTORIAL HepG2 Assay for human Zinc Finger Protein GLI1 (AID 2282945); settings: HepG2, Attagene cis-factorial reporter mRNA, GLI element; actives raise or lower the signal
How it was run: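 Bidirectional curve fits relative to DMSO, using reporter mRNA levels from RT-PCR plus capillary electrophoresis. Cells were HepG2 transiently carrying cis-regulated reporter constructs, harvested 24 h after dosing.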

Measured: AC50

CC(=O)OCC(C)OC(C)=O (stereo not given)
inactive: all assays above

COC(=O)c1sccc1S(N)(=O)=O
inactive: all assays above

CCCOC(=O)CCCCC(=O)OCCC
inactive: all assays above

CCCCCCCCCCCSCC(=O)O
active: [4] 48.8 µM | [9] 2.13 µM | [11] 100 µM | [13] 82.6 µM
inactive: all other assays above

Cn1c(=O)[nH]c2ncn(C)c2c1=O
inactive: all assays above

CC(=O)[C@@]1(O)CC[C@H]2[C@@H]3C[C@H](C)C4=CC(=O)C=C[C@]4(C)[C@@]3(F)[C@@H](O)C[C@@]21C
active: [9] 100 µM
inactive: all other assays above

C=CC(C)(CCC=C(C)C)OC(=O)CC(C)C (stereo not given)
active: [3] 75.3 µM | [4] 133 µM | [6] 119 µM | [15] 74.1 µM
inactive: all other assays above

O=C(c1ccccc1)C1CCC1
inactive: all assays above

Cc1ccc([N+](=O)[O-])cc1S(=O)(=O)O
active: [7] 163 µM | [18] 153 µM
inactive: all other assays above

CCOC(=O)NNc1nncc2ccccc12
active: [15] 60 µM
inactive: all other assays above

CC[C@H]1OC(=O)[C@H](C)[C@@H](O[C@H]2C[C@@](C)(OC)[C@@H](O)[C@H](C)O2)[C@H](C)[C@@H](O[C@@H]2O[C@H](C)C[C@H](N(C)C)[C@H]2O)[C@](C)(O)C[C@@H](C)C(=NOCOCCOC)[C@H](C)[C@@H](O)[C@]1(C)O
active: [15] 37.6 µM
inactive: all other assays above

O=S(=O)(O)CC(O)CCl (stereo not given)
inactive: all assays above

CCCCCC/C=C\CCCCCCCC(=O)O
active: [1] 34.7 µM | [4] 27.3 µM | [9] 34.2 µM
inactive: all other assays above
